Common to all, as to format: functional
In assay [1] the target is Solute carrier family 2, facilitated glucose transporter member 1 (Homo sapiens) (UniProt P11166). Put plainly: ST_JUDE_LEISH: Cytotoxicity at 2uM final concentration against transgenic Leishmania Mexicana promastigotes LmGLUT1 that are glucose transport deficient and complemented with the human glucose transporter GLUT1. Activity is measured by DNA content using SYBR green in vitro.

The target of assay [2] is Hexose transporter 1 (Plasmodium falciparum) (UniProt O97467). Put plainly: ST_JUDE_LEISH: Cytotoxicity at 2uM final concentration against transgenic Leishmania Mexicana promastigotes LmPfHT that are glucose transport deficient and complemented with the Plasmodium falciparum hexose transporter. Activity is measured by DNA content using SYBR green in vitro.
Assay [3] concerns the target Glucose transporter (Leishmania mexicana) (UniProt O61059). Put plainly: ST_JUDE_LEISH: Cytotoxicity at 2uM final concentration against transgenic Leishmania Mexicana promastigotes LmGT2 that are glucose transport deficient and complemented with the L. Mexicana glucose transporter 2. Activity is measured by DNA content using SYBR green in vitro.

SMILES strings stand for the structures.

Sequence of Solute carrier family 2, facilitated glucose transporter member 1 (Homo sapiens) (P11166 whole entry): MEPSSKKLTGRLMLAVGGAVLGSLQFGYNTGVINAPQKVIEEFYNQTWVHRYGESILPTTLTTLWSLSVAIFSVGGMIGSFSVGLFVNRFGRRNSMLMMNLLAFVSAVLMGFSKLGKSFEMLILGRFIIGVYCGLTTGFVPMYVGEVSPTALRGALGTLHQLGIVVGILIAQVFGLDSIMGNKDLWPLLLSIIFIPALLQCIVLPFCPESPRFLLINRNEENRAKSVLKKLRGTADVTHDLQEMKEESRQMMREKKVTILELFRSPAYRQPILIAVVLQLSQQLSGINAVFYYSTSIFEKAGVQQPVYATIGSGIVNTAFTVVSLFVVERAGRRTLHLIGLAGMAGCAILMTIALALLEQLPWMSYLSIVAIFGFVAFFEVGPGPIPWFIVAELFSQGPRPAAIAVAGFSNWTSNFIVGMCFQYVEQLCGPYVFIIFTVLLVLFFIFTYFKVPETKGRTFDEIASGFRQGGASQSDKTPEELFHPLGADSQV

In the case of `Cn1nc(-c2ccc(CN[C@@H]3CCc4ccc(O)cc43)cc2)c2cnc(NCCCN3CCCC3)nc21`, the results for the inhibition in assay [1], in assay [2] and in assay [3] were 1.97%, 0.42% and 1.31%, respectively.
The matching figures for `O=[N+]([O-])c1ccccc1C=NN=c1cc[nH]c2ccccc12`: -2.55%, 1.68% and -0.01%.
With `O=C(/C=C/c1ccc(Cl)c(Cl)c1)NCCCCCN1CCCN(C(=O)Nc2cccc(C(F)(F)F)c2)CC1`, the figures for the inhibition in assay [1], in assay [2] and in assay [3] were 3.99%, 2.84% and 3.62%, respectively.
Consider `CC(=O)NC(c1cccs1)c1cc(Cl)c2cccnc2c1O` (stereo not drawn), for which the inhibition in assay [1] was determined as 7.76%; in assay [2] it was 6.65%; in assay [3], 7.85%.
With `COc1cccc(NC(=O)Nc2cc(C)nc3ccccc23)c1`, the results for the inhibition in assay [1], in assay [2] and in assay [3] were 4.17%, 3.94% and 2.43%, respectively.
The matching figures for `CC(C)CN1CCN(CCNc2c3ccccc3nc3ccccc23)CC1`: 83%, 83.1% and 81.3%.
The matching figures for `Cc1cc(C(=O)Nc2ccc3c(c2)CCN3C2CCN(Cc3cccc(F)c3F)C2)no1` (stereo not drawn): -0.4%, -0.88% and 0.24%.
The like results for `CC(C)(C)n1nnnc1C(c1cccnc1)N(Cc1ccccc1)Cc1ccc(Cl)cc1` (stereo not drawn) were, in that order, 2.8%, 10.2% and 2.8%.
On to `CS(=O)(=O)Cc1cccc(Nc2ncc(Cl)c(Nc3cccnc3C(N)=O)n2)c1`, for which the inhibition in assay [1] came to 11.5%; in assay [2], 12.6%; in assay [3], 15.6%.
The like results for `COc1ccc(NC(=O)[C@H](Cc2ccccc2)Nc2cc(C)nc(NCc3ccccc3C)n2)cc1` were, in that order, 4.42%, 5.01% and 2.59%.
Consider `C#C[C@H]1O[C@@H](n2cnc3c(Nc4cc(Br)cc(C(F)(F)F)c4)ncnc32)[C@H](O)[C@@H]1O`, for which the inhibition in assay [1] was 3.1%; in assay [2] it was 2.11%; in assay [3] it was 2.53%.
The like results for `O=[N+]([O-])c1cc(/C=N/Nc2nc3ccccc3[nH]2)ccc1O` were, in that order, 8.03%, 8.49% and 4.27%.
The matching figures for `N=C(N)NN=Cc1c[nH]c2ccc(-c3ccccc3)cc12`: 0.57%, 0.13% and 1.34%.
The matching figures for `COc1cc(F)c2ncc(F)c(CCN3C[C@H](CNCc4ccc5c(n4)NC(=O)CS5)[C@H](O)C3)c2c1`: 0.13%, 1.28% and -0.04%.
For the molecule `Cc1cc(Cl)c(S(=O)(=O)N2CCc3ccccc32)cc1OCC(=O)NC1CCCCC1`, the inhibition worked out at 2.33% in assay [1], 1.17% in assay [2] and 2.14% in assay [3].
On to `CCOC(=O)C1CCN(CCCNC(=O)/C(=C/C=C/c2cc3cc(Cl)c(Cl)cc3[nH]2)OC)CC1`, for which the figures for the inhibition in assay [1], in assay [2] and in assay [3] were -1.12%, 4.1% and 0.42%, respectively.
